Assay outcomes from PubChem.
S1P3 antag: blocks the human S1P3 receptor | Q99500 | CHO S1P3 NFAT-BLA reporter, FRET fluorescence, antagonist mode | inhibition, % at 4.98 µM | 0.27% of 170,000 active | AID 485;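 active means inhibition above the plate cutoff, the mean inhibition of test wells on that plate plus 3 SD, cut at about 28% in these data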;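 further: cells challenged with S1P at its EC80 of 0.8 µM; blue over green emission ratio from cleaved BLA substrate after 4 h stimulation; 0% = S1P-stimulated wells and 100% = unstimulated DMSO-only wells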
EP2 antag: blocks the human prostaglandin E2 receptor EP2; P43116; C6 glioma cells expressing human EP2, cAMP TR-FRET; cells stimulated with saturating PGE2; inhibition, % at 25 µM; 0.52% of 260,000 active; AID 1422;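 active means percent inhibition above 40 after rounding to a whole number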;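 further: rat C6 glioma host cells with rolipram phosphodiesterase inhibitor present; the protocol text gives 20 µM as final concentration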
Target sequence (P43116 whole entry, looked up): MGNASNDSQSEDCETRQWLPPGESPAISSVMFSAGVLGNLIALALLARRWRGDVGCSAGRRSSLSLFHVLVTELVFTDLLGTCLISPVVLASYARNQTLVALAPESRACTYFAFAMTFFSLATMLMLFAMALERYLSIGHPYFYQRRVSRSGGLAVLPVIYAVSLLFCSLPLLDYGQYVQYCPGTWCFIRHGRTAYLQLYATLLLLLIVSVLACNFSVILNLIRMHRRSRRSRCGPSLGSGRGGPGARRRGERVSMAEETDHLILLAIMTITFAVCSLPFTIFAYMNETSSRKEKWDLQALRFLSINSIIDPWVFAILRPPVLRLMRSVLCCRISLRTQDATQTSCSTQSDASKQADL
S1P4 antagonist: human S1P4 receptor antagonism; S1P4-expressing cells, antagonist mode, reporter read-out; inhibition, % at 4.98 µM; 0.26% of 220,000 active; in the data active means inhibition above about 29%;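 further: 0% = wells stimulated with agonist and 100% = vehicle wells without agonist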
Target sequence (O95977 whole entry, looked up): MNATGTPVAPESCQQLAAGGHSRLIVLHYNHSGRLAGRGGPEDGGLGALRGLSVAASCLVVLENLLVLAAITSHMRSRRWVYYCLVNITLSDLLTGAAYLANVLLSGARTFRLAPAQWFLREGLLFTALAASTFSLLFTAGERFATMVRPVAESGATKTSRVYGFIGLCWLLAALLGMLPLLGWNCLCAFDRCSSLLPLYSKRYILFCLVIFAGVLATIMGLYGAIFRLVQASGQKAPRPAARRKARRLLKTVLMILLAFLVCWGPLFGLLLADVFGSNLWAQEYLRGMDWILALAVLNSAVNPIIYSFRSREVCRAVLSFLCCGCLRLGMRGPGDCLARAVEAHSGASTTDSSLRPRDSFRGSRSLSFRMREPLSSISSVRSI
EP2 mod: modulates human prostaglandin E2 receptor EP2 signaling; P43116; EP2-expressing cells, cAMP HTRF FRET, PGE2 co-stimulation; induction, % at 25 µM; 0.83% of 260,000 active;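 active means compounds whose cAMP rise, as percent of the full-agonist control response, exceeds 60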;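 further: rat C6 glioma line stably carrying human EP2 under a CMV promoter; the protocol text gives 20 µM as final concentration; 100% = response of wells given 1 µM PGE2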
S1P4 agonist: activates the human S1P4 receptor. O95977. S1P4-expressing cell line, agonist reporter assay. activation, % at 4.98 µM. 0.35% of 220,000 active; in the data active means activation above about 11%;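 further: 0% = DMSO vehicle and 100% = reference agonist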
Pf gamet viab: kills late stage P. falciparum gametocytes. P. falciparum stage V gametocytes, ATP luminescence, 24 h. inhibition, % at 10.9 µM. 0.065% of 150,000 active. AID 743093;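 active means inhibition above the mean plus 3 SD of compounds within the control limits, set per campaign, cut at about 38% in these data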;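 further: 0% = DMSO wells and 100% = medium only without gametocytes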
S1P4 ag conf: human S1P4 agonism, confirmation. shares compounds with S1P4 agonist. S1P4 agonist cell-based reporter assay. activation, % at 4.98 µM. 7% of 740 active; in the data active means activation above about 12%;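 further: 0% = vehicle and 100% = full reference agonist response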
S1P1 agonist: counter-screen for S1P4 agonists: agonists of human S1P1. shares compounds with S1P4 agonist. S1P1 agonist cell-based assay, activation. activation, % at 4.98 µM. 4% of 740 active; in the data active means activation above about 21%;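 further: 0% = vehicle wells and 100% = reference agonist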
Numbers without * were called inactive; x = no result shown. Most compounds without a hit are left out; they make up all but 1.9% or so of the library.

SMILES	S1P3 antag	EP2 antag	S1P4 antagonist	EP2 mod	S1P4 agonist	Pf gamet viab	S1P4 ag conf	S1P1 agonist
COc1ccc(OC)c(NC(=O)CSc2nnc(C)n2-c2ccccc2)c1	x	10.8	x	-4.1	x	x	x	x
O=C(CN1CCN(c2ccccc2O)CC1)Nc1ccc2c(c1)CCC2	-6.0	9.2	-3.1	-19.5	13.4*	5.6	-1.5	0.0
CCc1nc(SCC(=O)Nc2ccccc2C(F)(F)F)c2c(C)c(C)sc2n1	x	17.2	x	42.5	x	x	x	x
O=C(COC(=O)CCSc1ccccc1)Nc1ccc(F)cc1Cl	-8.0	5.6	-13.4	4.0	31.0*	4.4	-2.4	-0.7
O=S(=O)(NC1CCCCC1Nc1ccccc1)c1ccccc1 (stereo not drawn)	-3.1	5.2	-11.7	34.2	15.5*	10.2	-1.7	2.9
COc1ccc(CCN2C(=O)CC(NCc3ccc4c(c3)OCO4)C2=O)cc1OC (stereo not drawn)	-8.3	10.0	-2.5	-28.3	18.9*	x	-3.0	0.3
Cc1cc(C)nc(NC(=O)Cc2ccc([N+](=O)[O-])cc2)c1	-4.0	2.1	-27.6	26.8	29.7*	-0.7	-2.6	-1.2
COc1ccc(NC(=O)CSc2ncnc3sc4c(c23)CCC(C)C4)c(OC)c1 (stereo not drawn)	x	14.7	x	8.4	x	x	x	x
COCCCNC(=O)c1ccc(Cn2c(=O)c3ccccc3n(Cc3ccccc3C#N)c2=O)cc1	x	11.5	-87.8	22.1	58.2*	-0.4	-2.2	-4.0
O=c1cc(CSc2nc(NCc3ccccc3)c3ccccc3n2)nc2ccc(Cl)cn12	5.1	5.1	-18.0	16.0	28.4*	0.0	-2.3	-4.1
Cc1nc(Cl)c2c(n1)NC1=C(O2)C(=O)CCC1	-6.1	2.9	-3.4	-38.6	14.2*	-2.0	-1.9	3.8
CS(=O)(=O)N1CCc2cc(C(=O)N3CCOCC3)ccc21	-6.8	18.9	1.6	24.0	26.9*	-35.0	-1.6	-3.5
CC1CN(S(=O)(=O)c2ccc(C(=O)Nc3nnc(-c4ccccn4)o3)cc2)CC(C)O1 (stereo not drawn)	-17.3	9.9	6.9	19.7	0.9	13.3	x	x
CC(C)c1cc(C(=O)OCC(=O)NC(=O)NCc2ccco2)c(O)c(C(C)C)c1	-3.6	6.2	-4.4	54.1	43.6*	24.5	36.0*	0.9
CN(C)CCCN1c2ccccc2Sc2ccc3ccccc3c21	x	12.4	x	-17.0	x	x	x	x
O=C(C1CCCC1)N1CCC(n2cnc3cccnc32)CC1	x	4.8	x	16.9	x	x	x	x
CCOC(=O)CC1Sc2ccccc2NC1=S (stereo not drawn)	-18.1	8.6	12.5	-18.4	63.4*	-1.9	-0.8	-0.8
COc1ccc(C2c3cc(OC)c(OC)cc3CCN2C2CC(=O)N(c3ccccc3)C2=O)cc1OC (stereo not drawn)	x	4.3	-2.5	30.7	18.1*	13.5	0.0	-3.1
CC(=O)OCCCCCCCCCCC[N+]1(C)CCCCC1	-5.0	5.8	-15.6	1.9	0.9	1.5	x	x
O=C(CN1CCCC1)Nc1ccc2c(c1)CCC2	-6.4	4.2	-8.6	13.7	-1.8	0.8	x	x
COCC(=O)Nc1sc2c(c1C(=O)OC)CCCC2	-55.4	-0.1	-12.6	1.6	-1.7	1.0	x	x
Cn1c(=O)c2c(nc(SCC(=O)NCC3CCCO3)n2Cc2ccc(F)cc2)n(C)c1=O (stereo not drawn)	-7.1	5.2	0.7	4.2	0.2	-12.0	x	x
C1CCC(N2CCN(C3CCCC3)CC2)CC1	x	11.0	x	-6.5	x	x	x	x
N#CC1=C(N)Oc2c(oc(CO)cc2=O)C1c1ccccc1C(F)(F)F (stereo not drawn)	x	14.0	x	3.8	x	x	x	x
Cc1ccc(NC(=O)c2ccc(OC(=O)CCN3C(=O)c4ccccc4C3=O)cc2)cc1	x	22.4	1.3	17.5	11.3*	x	0.7	-6.8
SMILES	S1P3 antag	EP2 antag	S1P4 antagonist	EP2 mod	S1P4 agonist	Pf gamet viab	S1P4 ag conf	S1P1 agonist
CCOc1ccccc1OCCCCCc1c(C)n[nH]c1C	-2.8	3.2	0.0	48.5	11.3*	4.7	11.4*	3.4
Oc1c(Cl)cc(-c2nc3cnccn3c2NCc2cccs2)cc1Cl	x	13.6	x	-19.9	x	x	x	x
COc1cc(CNCCO)cc(Cl)c1OCc1ccccc1Cl	-2.8	3.9	10.8	-47.3	11.1*	-11.8	5.0	-10.4
O=C(Cn1c(Cc2ccccc2)nc2ccccc21)NCc1ccc2c(c1)OCO2	-5.8	5.8	-13.8	24.5	22.4*	17.8	-1.6	-3.7
COCCNC(=O)CSc1nc2cc3c(cc2c(=O)n1Cc1ccco1)OCO3	x	4.3	-1.6	-3.4	-1.4	-22.6	x	x
Cc1ccc(S(=O)(=O)c2ccc(C)cc2)cc1	x	12.5	6.9	9.1	-0.4	-21.4	x	x
COc1cc(C(=O)NCc2ccncc2)cc(OC)c1OC	4.3	6.7	-10.9	18.3	14.0*	2.6	-1.9	-2.3
CC1CCC(NC(=O)C2CCN(c3nc4ccccc4n3C)CC2)CC1 (stereo not drawn)	x	8.3	x	-31.7	x	x	x	x
Cc1cc(=S)cc(C)n1CCO	-0.4	5.4	-2.5	17.0	11.2*	-17.7	-1.1	1.3
CCOc1ccc(OCC)c(NC(=O)CN2CCN(c3ccccc3OC)CC2)c1	x	21.3	x	9.3	x	x	x	x
COc1ccc(CNC(=O)c2sc3nc4c(c(C(F)(F)F)c3c2N)CCC4)cc1	-2.8	6.5	-15.8	-5.1	195.9*	x	-1.9	-8.5
O=C(O)c1ccc(N/N=C/c2ccc(-c3ccccc3Cl)o2)cc1	-20.3	6.9	-17.9	25.8	11.3*	-5.0	7.6	17.9
COCCNC(=O)c1c(NC(=O)COc2cccc(C)c2)sc2c1CCCC2	x	13.3	x	19.9	x	x	x	x
COc1ccc(CC(=O)N2CCn3c(nnc3C3CC3)C2)cc1	x	x	x	4.3	x	x	x	x
O=C(CCN1C(=O)c2ccccc2C1=O)NC1=NCCS1	6.9	5.2	-13.0	11.9	24.6*	3.7	-1.9	-5.9
CCCN(Cc1nnc(-c2ccccc2Cl)o1)C(=O)c1cc([N+](=O)[O-])cc([N+](=O)[O-])c1	3.0	8.5	-9.7	-15.8	18.8*	-19.0	-1.6	-5.8
CC(=O)C1=C(C)NC(SCC(=O)c2ccc(Cl)cc2Cl)=C(C#N)C1c1ccco1 (stereo not drawn)	23.1	22.2	-30.5	-8.3	23.6*	x	25.9*	-8.0
CCOC(=O)c1c(-c2ccccc2)csc1NC(=O)CCC(=O)NCc1ccco1	x	9.8	x	39.8	x	x	x	x
COCCCNC(=O)c1ccc(Cn2c(=O)c3ccccc3n(Cc3ccccc3C)c2=O)cc1	x	1.7	-11.7	41.6	0.2	16.9	x	x
CCCCCCn1c(COc2ccccc2F)nnc1SCC(=O)c1c(N)n(C)c(=O)n(C)c1=O	16.3	6.2	-14.1	11.1	0.8	12.6	x	x
C/C(=N/O)c1cc(C(C)(C)C)c(O)c(C(C)(C)C)c1	x	4.5	-8.9	36.7	-5.3	x	x	x
CCCNc1ccc(C(=O)OCC)cc1[N+](=O)[O-]	-14.3	5.7	-9.1	9.9	33.6*	21.1	-1.7	7.8
COc1ccccc1C1CC(c2ccco2)=NN1S(C)(=O)=O (stereo not drawn)	-6.2	15.6	-13.0	36.4	30.1*	-19.2	-1.6	-5.7
O=[N+]([O-])c1ccccc1/C=N/n1c(C2CCCCC2)n[nH]c1=S	-23.4	7.4	-10.6	37.9	1.1	-38.5	x	x
COCCN1CCN(c2cc(C)nc3c(-c4cccs4)c(C)nn23)CC1	x	x	x	-25.4	x	x	x	x
